A selection: hits, their analogues and other compounds. The true share with any hit is near 18%.
TDP1 block: qHTS Assay for Inhibitors of Tyrosyl-DNA Phosphodiesterase (TDP1); recombinant TDP1, AlphaScreen DNA substrate cleavage; Potency, µM (titrated, usually from 130 µM), usual class: inhibitors; actives 0.28% (n = 350,000); AID 485290, 2010; further: nearly all actives have a fitted effect of over 40% in size
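Steps: enzyme plus compound, 15 min RT; add biotin/phosphotyrosine-FITC oligonucleotide (15 nM final), react 5 min; add donor/acceptor beads (10 ug/ml final), 10 min; read AlphaScreen. Tdp1 at 1 nM final.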
TDP1 cell noCPT: qHTS for Inhibitors of human tyrosyl-DNA phosphodiesterase 1 (TDP1): qHTS in cells in absence of CPT; DT40 Tdp1-/- hTDP1 cells, no CPT, ATP luminescence, 48 h; Potency, µM (highest dose often 46.2 µM), usual class: inhibitors; actives 15% (n = 420,000); further: nearly all actives have a fitted effect of over 55% in size
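Compound effects on proliferation are scored in DT40 Tdp1-/-;hTDP1 cells in the absence of CPT. ATP levels (CellTiter-Glo luminescence) are recorded after a ≥48 hr, 37 °C incubation.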
PLK1 PBD inh: qHTS for Inhibitors of PLK1-PDB (polo-like kinase 1 - polo-box domain): Primary Screen. Plk1 PBD binding of FITC phosphopeptide, fluorescence polarization. actives 2.8% (n = 360,000). Serine/threonine-protein kinase PLK1 (Homo sapiens), P53350. Potency, µM, most hits filed as inhibitors; further: series mostly up to about 57 µM; nearly all actives have a fitted effect of over 65% in size
GCN5L2 inh: qHTS Assay for Inhibitors of GCN5L2; Histone acetyltransferase KAT2A (Homo sapiens), Q92830; GCN5L2 HAT assay, ThioGlo1 CoA-SH fluorescence; Potency, µM (titrated, usually from 58.9 µM), hits mostly inhibitors; actives 0.21% (n = 390,000)
Target sequence (Q92830 whole entry, looked up): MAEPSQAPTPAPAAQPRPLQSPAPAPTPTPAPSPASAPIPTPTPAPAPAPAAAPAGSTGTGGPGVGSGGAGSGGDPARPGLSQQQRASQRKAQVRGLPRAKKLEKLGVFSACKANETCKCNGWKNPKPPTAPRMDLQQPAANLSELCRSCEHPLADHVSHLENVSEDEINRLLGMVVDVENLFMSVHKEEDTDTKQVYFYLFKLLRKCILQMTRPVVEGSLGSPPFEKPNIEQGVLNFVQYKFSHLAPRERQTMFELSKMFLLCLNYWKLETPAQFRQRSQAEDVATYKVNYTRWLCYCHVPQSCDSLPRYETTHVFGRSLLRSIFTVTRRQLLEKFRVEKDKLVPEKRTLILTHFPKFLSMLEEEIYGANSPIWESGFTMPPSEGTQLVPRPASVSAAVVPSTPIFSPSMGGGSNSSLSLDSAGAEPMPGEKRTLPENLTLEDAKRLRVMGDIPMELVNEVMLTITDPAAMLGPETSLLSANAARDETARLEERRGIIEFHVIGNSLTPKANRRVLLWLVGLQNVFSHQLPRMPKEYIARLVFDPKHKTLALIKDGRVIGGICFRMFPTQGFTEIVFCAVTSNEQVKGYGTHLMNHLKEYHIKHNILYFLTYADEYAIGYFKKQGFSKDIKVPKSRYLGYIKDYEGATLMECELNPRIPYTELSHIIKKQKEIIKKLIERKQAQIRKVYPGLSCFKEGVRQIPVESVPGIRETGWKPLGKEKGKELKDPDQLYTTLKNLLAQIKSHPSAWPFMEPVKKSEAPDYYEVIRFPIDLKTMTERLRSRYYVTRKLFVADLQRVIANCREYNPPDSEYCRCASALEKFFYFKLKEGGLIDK
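Titration-based screen in which CoA formation is detected via maleimide probe ThioGlo1 (50uM) turning fluorescent on thiol reaction; substrates H3(1-25) 75uM and acetyl-CoA 70uM, GCN5L2 20nM, 20 min incubation at room temperature.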
TDP1 cell CPT: qHTS for Inhibitors of human tyrosyl-DNA phosphodiesterase 1 (TDP1): qHTS in cells in presence of CPT; AID 686979, 2013; chicken DT40 Tdp1-/-;hTDP1 cells + 20 nM CPT, ATP luminescence, 48 h; actives 12% (n = 420,000); Potency, µM (titrated, usually from 46.2 µM), usual class: inhibitors; further: nearly all actives have a fitted effect of over 55% in size
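Chicken DT40 Tdp1-/- cells stably complemented with human TDP1 were seeded at 400 cells/well in medium containing 20 nM camptothecin, exposed to pin-transferred compounds, and grown at 37 °C for at least 48 hr. Viability was read as ATP luminescence.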
VDR inhibitor: Inhibitors of the vitamin D receptor (VDR): qHTS | Vitamin D3 receptor (Homo sapiens), P11473 | VDR-SRC2-3 peptide fluorescence polarization, 2 h | Potency, µM, actives largely listed as inhibitors | actives 0.93% (n = 400,000) | AID 504847, 2011
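Reagent solutions, kept cold and dark, are dispensed first; compounds are then pinned in at 23 nl, plates briefly spun, and incubated 2 h at ambient temperature. Inhibition of VDR–SRC2-3 peptide binding is read by fluorescence polarization.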
Numbers stand for hits; - = inactive; ? = inconclusive; . = no result given; [ ] = remark or other dose. The call rests on the fitted dose curve; in most records, active means well fitted curve in the direction sought with a large enough effect; inconclusive means small, poorly fitted or top-dose-only effect, or another doubt; inactive means no such curve, though single readings can be large; an effect the other way counts as inactive or inconclusive.

SMILES | TDP1 block | TDP1 cell noCPT | PLK1 PBD inh | GCN5L2 inh | TDP1 cell CPT | VDR inhibitor
COC(=O)c1ccc(NC(=O)COc2ccc(N(C)S(=O)(=O)c3ccc(C)cc3)cc2)cc1 | - | ? | - | - | 16µM | -
COc1ccc(S(=O)(=O)N2CCC(c3ccncc3)CC2)cc1Cl | - | ? | . | - | ? | -
Cc1ccc2[nH]c(=O)c(CN(CCc3ccccc3)C(c3nnnn3Cc3ccco3)C(C)C)cc2c1 (centres undefined) | - | 23µM | - | ? | 29µM | -
COc1ccc(CN2CCN(C(=O)CCC(=O)Nc3nnc(C4CCCCC4)s3)CC2)cc1F | - | ? | - | - | 16µM | -
Cc1ccc(C(=O)N2NC(c3ccc(F)cc3)C3C(=O)N(c4ccc(C)c(C)c4)C(=O)C32)cc1 (centres undefined) | - | - | - | - | - | -
CCCCN(C(=O)c1cc(S(=O)(=O)N2CCCCCC2)ccc1OC)c1ccccc1 | - | ? | - | - | ? | -
CN(C)S(=O)(=O)c1cccc(NC(=O)COC(=O)CNC(=O)c2ccccc2F)c1 | - | - | - | - | - | -
COc1cc(-c2cccs2)cc(=O)c2c(C)oc(C)c12 | - | 23µM | - | - | 13µM | -
COc1ccc(CNC(=S)Nc2ccc3nc(N4CCOCC4)cc(C)c3c2)cc1 | - | ? | - | - | 21µM | -
CCOC(=O)C1=CCC(c2cccn2C(=O)OC(C)(C)C)N(S(=O)(=O)c2ccc(C)cc2)C1 (centres undefined) | . | ? | - | . | ? | .
C/C=C/C(=O)OCC(=O)Nc1cc(-c2cc(C)c(C)cc2C)nn1-c1ccccc1 | - | - | - | - | - | -
N#CCCn1c(=O)cnc2cnc(N3CCOCC3)nc21 | . | - | . | - | ? | -
O=S(=O)(NCCc1ccc(Cl)cc1)c1cccc2cccnc12 | . | - | - | - | - | -
Cc1cccc(C(=O)NC(=O)Nc2ccc(-n3nc(C(F)(F)F)cc3C(F)(F)F)cc2)c1 | - | - | . | - | - | -
COc1cc(CN(C)C(C)C(=O)Nc2ccc([N+](=O)[O-])cc2Cl)ccc1OC(F)F (centres undefined) | - | ? | - | - | ? | -
O=C(CN1C(=O)c2ccccc2C1=O)Nc1cccc(Cl)c1 | . | - | - | - | - | -
CCc1ccc(CNC(=O)c2ccc3nc(C4CCCCC4)oc3c2)nc1 | - | . | . | - | . | .
CCc1nc2ccccc2c(NC(=O)CN2CCC(C)CC2)c1C | - | ? | - | - | - | -
COc1cccc(C(C(=O)NC2CCCC2)N(C(=O)c2ccco2)c2ccc(-n3cnnn3)c(C)c2)c1OC (centres undefined) | - | 2.9µM | - | - | ? | -
Cc1ccc2cc(CN(CC3CCCO3)S(=O)(=O)c3ccccc3)c3nnnn3c2c1 (centres undefined) | - | - | - | - | 29.1µM | -
COc1ccc(C2=C/C(=C\c3cccc(OC(C)=O)c3)C(=O)O2)cc1 | - | ? | - | - | ? | -
CCC(Sc1nnc(C)n2c1cc1occc12)C(=O)Nc1ccccc1F (centres undefined) | - | 26µM | . | - | 21µM | -
CC(C)c1ccc2occ(CC(=O)Nc3cccc(C(F)(F)F)c3)c2c1 | - | 29µM | . | - | ? | -
CCN1C(=O)N/C(=C/c2cc(C)n(Cc3ccccc3)c2C)C1=O | - | ? | - | - | 18.4µM | -
C#CCOCCOCCOCCNc1nc(N2CCN(C(=O)[C@H]([C@@H](C)CC)n3cc([C@@H](N)CC(C)C)nn3)CC2)nc(N2CCN(C(=O)[C@H](Cc3ccc(O)cc3)n3cc([C@@H](N)CC(C)C)nn3)CC2)n1 | - | - | - | - | - | -
SMILES | TDP1 block | TDP1 cell noCPT | PLK1 PBD inh | GCN5L2 inh | TDP1 cell CPT | VDR inhibitor
COc1cc2c(cc1OC)CN(C(=O)/C=C/c1ccc([N+](=O)[O-])cc1)CC2 | - | 16µM | - | - | 18µM | -
COc1cc(OC)cc(-c2nnc(NC(=O)c3ccc4c(c3)OCCO4)o2)c1 | - | 8.2µM | - | - | 10µM | -
CCOc1cc(C(=O)OC(C(=O)NC(=O)NC)c2ccccc2)ccc1OCC(=O)N1CCOCC1 (centres undefined) | - | 18µM | - | - | 18µM | -
C=CCn1c(O)c(N=Nc2ccccc2C)c2ccccc21 | - | ? | - | - | 18µM | -
CC(O)/C=C/c1ccc2ccccc2n1 (centres undefined) | - | ? | - | - | 13µM | ?
Cn1c(SCCN2CCOCC2)nc2sc3c(c2c1=O)CCCC3 | - | - | - | - | - | -
Cc1ccccc1N1CCN(C2CCCN(C(=O)c3cn4cccc(C)c4n3)C2)CC1 (centres undefined) | . | 8.2µM | - | - | 23µM | -
Cc1cc(C)n2nc(C(=O)OCC(=O)NCc3ccc(F)cc3)nc2n1 | - | - | - | - | - | -
CN(Cc1ccccc1)C(=O)c1cccc(NC(=O)Cc2ccc(NC(=O)C3CCCN(C(=O)CCc4ccccc4)C3)cc2)c1 (centres undefined) | . | 15µM | - | . | 23µM | -
O=C(Oc1cccnc1)c1ccc([N+](=O)[O-])cc1 | - | - | ? | - | - | -
COc1nc2c(c(-c3cc(Br)cs3)c1C#N)Cc1ccccc1-2 | - | 26µM | - | - | ? | -
CC1c2[nH]c3ccccc3c2CCN1C(=O)Nc1ccccc1 (centres undefined) | - | 23µM | - | - | 23µM | -
CCCn1c(=O)c2ccccc2n2c(SCC(=O)Nc3cc(C)on3)nnc12 | - | ? | - | - | - | -
CCCn1c(NC(=O)c2ccc([N+](=O)[O-])o2)nc2ccccc21 | - | ? | - | - | 21µM | -
Cc1ccc2c(c1Br)C(O)(CC(=O)c1ccc(F)cc1)C(=O)N2 (centres undefined) | - | ? | . | - | - | -
Fc1cccc(-c2csc(-c3ccno3)n2)c1 | - | - | ? | - | - | -
CC(C)c1ccc(C2=CC(c3cccc(Cl)c3)n3c(nc4ccccc43)N2)cc1 (centres undefined) | - | 16µM | . | - | ? | -
Cc1ccc(/C=C2\CC(C)CC3=C2NC(=S)NC3c2ccc(C)cc2)cc1 (centres undefined) | - | 15µM | ? | - | ? | ?
Cc1ccc(-n2nc3c(N4CCC(C(=O)N5CCCCC5)CC4)nnc(C)c3c2C)cc1 | - | 23µM | . | - | ? | -
COc1ccc(CN2CCN(C(=O)CCC(=O)Nc3nnc(CC(C)C)s3)CC2)cc1F | - | 4.6µM | - | - | 3.3µM | -
COc1cccc(OC)c1C(=O)Nc1cc(C)nn1-c1nc2ccccc2[nH]1 | - | 9.2µM | - | - | 16.4µM | -
O=c1[nH][nH]c(=S)n1-c1ccccc1C(F)(F)F | - | . | . | - | . | .
COc1ccc(C(C)(O)c2nc(-c3cccc(F)c3)cs2)cc1 (centres undefined) | . | ? | - | . | ? | .

Screening results: PubChem BioAssay, National Center for Advancing Translational Sciences (NCATS)
